Test results as given in PubChem BioAssay (NCI).
Compounds without any hit were thinned out: in the full panel of roughly 83,000, 20% have a hit.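 Cells were grown in 96-well plates and exposed to the test compound at a single concentration for 48 hours; results are reported as percent growth, with values below 10 considered active.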 Unmarked numbers belong to inactive results. The source made the active and inactive calls.

Legend:
Experiment in all cases: NCI-60 one-dose screen, 48 h (100 = growth as untreated, 0 = no growth, -100 = all killed)
Conditions in all cases: 10 µM unless noted
[1] = system: SK-MEL-2 melanoma
[2] = system: EKVX NSCLC
[3] = system: SN12C renal
[4] = system: UO-31 renal
[5] = system: TK-10 renal
[6] = system: ACHN renal
[7] = system: A498 renal
[8] = system: CCRF-CEM leukemia
[9] = system: MOLT-4 leukemia
[10] = system: SR leukemia
[11] = system: RPMI-8226 leukemia
[12] = system: OVCAR-8 ovarian
[13] = system: OVCAR-5 ovarian
[14] = system: OVCAR-4 ovarian
[15] = system: SK-OV-3 ovarian
[16] = system: IGROV1 ovarian
[17] = system: OVCAR-3 ovarian
[18] = system: HS 578T breast
[19] = system: NCI/ADR-RES ovarian
[20] = system: T-47D breast

CCOC(=O)c1c(C)nc2c(c1N)/C(=C/c1ccccn1)C(=O)N2Cc1ccccc1
growth [1]: -26.1% (active) | growth [2]: 24.8% | growth [3]: 8.15% (active) | growth [4]: -65.6% (active) | growth [5]: 2.08% (active) | growth [6]: 0.89% (active) | growth [7]: 54.6% | growth [8]: 2.47% (active) | growth [9]: -12.8% (active) | growth [10]: -11.8% (active) | growth [11]: -25.8% (active) | growth [12]: -7.26% (active) | growth [13]: 64.1% | growth [14]: 47.8% | growth [15]: 65.9% | growth [16]: -10.6% (active) | growth [17]: -19% (active) | growth [18]: 33.2% | growth [19]: -3.17% (active) | growth [20]: 9.22% (active)

COc1cc(NC(=O)Nc2cnc(Nc3ccc(N4CCOCC4)cc3)nc2Oc2ccc(C(F)(F)F)cc2)cc(OC)c1
growth [1]: 108% | growth [2]: 106% | growth [3]: 102% | growth [4]: 84.7% | growth [5]: 116% | growth [6]: 105% | growth [7]: 110% | growth [8]: 89.4% | growth [9]: 90.5% | growth [10]: 79.9% | growth [11]: 92.5% | growth [12]: 100% | growth [13]: 116% | growth [14]: 111% | growth [15]: 104% | growth [16]: 104% | growth [17]: 110% | growth [18]: 99.4% | growth [19]: 104% | growth [20]: 98.4%

COc1ccc(Sc2[nH]c(C(C)=O)c3ccccc23)cc1
growth [1]: 57.8% | growth [2]: 30.9% | growth [3]: 87.5% | growth [4]: 73.5% | growth [5]: 58.9% | growth [6]: 80.9% | growth [7]: -0.948% (active) | growth [8]: 39.6% | growth [9]: 48.5% | growth [10]: 8.36% (active) | growth [11]: 41.4% | growth [12]: 88% | growth [13]: 94.1% | growth [14]: 71.2% | growth [15]: 19% | growth [16]: 83.6% | growth [17]: 68.3% | growth [18]: 83.9% | growth [19]: 40.8% | growth [20]: 56.5%

CCCCCCCCCCCCCC1=NCC[N+]1(CCO)Cc1ccccc1 (stereo not given)
growth [1]: -61.7% (active) | growth [2]: -79.5% (active) | growth [3]: -84.3% (active) | growth [4]: -86.1% (active) | growth [5]: -85.4% (active) | growth [6]: -98% (active) | growth [7]: 54.2% | growth [8]: -49.5% (active) | growth [9]: -58.1% (active) | growth [10]: -50.7% (active) | growth [11]: -47.2% (active) | growth [12]: -83% (active) | growth [13]: -15% (active) | growth [14]: -28.5% (active) | growth [15]: 48.8% | growth [16]: -72.6% (active) | growth [17]: -86.9% (active) | growth [18]: -36.5% (active) | growth [19]: -60.1% (active) | growth [20]: -72.8% (active)

Cn1c2c(c3ccc(-c4ccn[nH]4)cc3c1=O)C(=O)c1ccccc1-2
growth [1]: 118% | growth [2]: 20.2% | growth [3]: 7.3% (active) | growth [4]: 19.2% | growth [5]: 71.6% | growth [6]: -8.82% (active) | growth [7]: 60% | growth [8]: 2.31% (active) | growth [9]: -1.45% (active) | growth [10]: 1.32% (active) | growth [11]: -11.6% (active) | growth [12]: 29.4% | growth [13]: 86% | growth [14]: 74% | growth [15]: 74.2% | growth [16]: 45.6% | growth [17]: 60.3% | growth [18]: 85.8% | growth [19]: 53.2% | growth [20]: 32.2%

CCCCCCCc1n(Cc2ccc3ccccc3c2)c2ccccc2[n+]1Cc1ccc2ccccc2c1
growth [1]: -74.9% (active) | growth [2]: -73.5% (active) | growth [3]: -79.8% (active) | growth [4]: -88.1% (active) | growth [5]: -87.3% (active) | growth [6]: -87.4% (active) | growth [7]: -93.3% (active) | growth [8]: -59.1% (active) | growth [9]: -68% (active) | growth [10]: -60.4% (active) | growth [11]: -53% (active) | growth [12]: -69.8% (active) | growth [13]: -83.7% (active) | growth [14]: -62.5% (active) | growth [15]: -91.7% (active) | growth [16]: -67.5% (active) | growth [17]: -86.7% (active) | growth [18]: -42.7% (active) | growth [19]: -35% (active) | growth [20]: -74.2% (active)

Nc1ccccc1NC(=O)c1ccc(CSc2nc(N3CCOCC3)c3cccn3n2)cc1
growth [1]: -28.9% (active) | growth [2]: 25.8% | growth [3]: 16.6% | growth [4]: -24.8% (active) | growth [5]: -10.7% (active) | growth [6]: 16.3% | growth [7]: -12.1% (active) | growth [8]: 5.4% (active) | growth [9]: 1.08% (active) | growth [10]: 13.4% | growth [11]: -4.81% (active) | growth [12]: 15.9% | growth [13]: 29.5% | growth [14]: 42% | growth [15]: 6.2% (active) | growth [16]: 21.5% | growth [17]: 1.87% (active) | growth [18]: 23.1% | growth [19]: 3.65% (active) | growth [20]: -1.13% (active)

Cc1c(C(=O)Nc2nc3ccccc3[nH]2)cnn1-c1ccccn1
growth [1]: 105% | growth [2]: 103% | growth [3]: 114% | growth [4]: 104% | growth [5]: 98.3% | growth [6]: 114% | growth [7]: 96.4% | growth [8]: 90.8% | growth [9]: 77.5% | growth [10]: 83.8% | growth [11]: 95.6% | growth [12]: 98.3% | growth [13]: 108% | growth [14]: 105% | growth [15]: 104% | growth [16]: 114% | growth [17]: 112% | growth [18]: 112% | growth [19]: 106% | growth [20]: 101%

S=C(Nc1ccc(Cl)cc1)c1ccccn1
growth [1]: 92.1% | growth [2]: 87.9% | growth [3]: 99.3% | growth [4]: 71.5% | growth [5]: 110% | growth [6]: 99% | growth [7]: 69.2% | growth [8]: 99.4% | growth [9]: 101% | growth [10]: 102% | growth [11]: 96.8% | growth [12]: 92.7% | growth [13]: 102% | growth [14]: 96.9% | growth [15]: 94.3% | growth [16]: 93.3% | growth [17]: 109% | growth [18]: 95.9% | growth [19]: 96.6% | growth [20]: 79.2%

CN(C)CCCn1c2c(c3cc(-c4cccc(S(N)(=O)=O)c4)ccc3c1=O)C(=O)c1ccccc1-2
growth [1]: 124% | growth [2]: 88.6% | growth [3]: 78.3% | growth [4]: 72.9% | growth [5]: 99.5% | growth [6]: 57.2% | growth [7]: 96.4% | growth [8]: 18.8% | growth [9]: 8.99% (active) | growth [10]: -5.99% (active) | growth [11]: 70.3% | growth [12]: 56% | growth [13]: 97.7% | growth [14]: 82.3% | growth [15]: 67.8% | growth [16]: 66.7% | growth [17]: 87.8% | growth [18]: 99.6% | growth [19]: 70.6% | growth [20]: 74.7%

C#C[C@@]1(O)[C@@H](CO)O[C@@H](n2cc(-c3ccco3)c3c(N)ncnc32)[C@@H]1O
growth [1]: 84.3% | growth [2]: 67.3% | growth [3]: 71.8% | growth [4]: 36.5% | growth [5]: 69.1% | growth [6]: 90.2% | growth [7]: 54.6% | growth [8]: 86.9% | growth [9]: 32.8% | growth [10]: 94.4% | growth [11]: 80.3% | growth [12]: 65.9% | growth [13]: 66.9% | growth [14]: 61.2% | growth [15]: 26.3% | growth [16]: -11.6% (active) | growth [17]: 80.3% | growth [18]: 49.8% | growth [19]: 61.7% | growth [20]: -17.2% (active)

O=C1CC23OC(C(O)c4ccccc4N12)C1C(c2ccccc2)=NOC13 (stereo not given)
growth [1]: 40.8% | growth [2]: 57.7% | growth [3]: 42.9% | growth [4]: 45.1% | growth [5]: 102% | growth [6]: 52.7% | growth [7]: 71% | growth [8]: 68.3% | growth [9]: 37.2% | growth [10]: 22.2% | growth [11]: 28.5% | growth [12]: 70.4% | growth [13]: 81.2% | growth [14]: 89.7% | growth [15]: 79.9% | growth [16]: 43.6% | growth [17]: 56.7% | growth [18]: 52.2% | growth [19]: 15.8% | growth [20]: 52.8%

N#CC1C(c2ccc(Cl)cc2)=Nc2c(c(-c3ccccc3)nn2-c2ccccc2)C12C(=O)Nc1ccc(Cl)cc12 (stereo not given)
growth [1]: 71.3% | growth [2]: 40.1% | growth [3]: 60.2% | growth [4]: 22.6% | growth [5]: 47.8% | growth [6]: 36.6% | growth [7]: 60.3% | growth [8]: 19.2% | growth [9]: 15.3% | growth [10]: 36.5% | growth [11]: 24.7% | growth [12]: 64.6% | growth [13]: 65.2% | growth [14]: 34.4% | growth [15]: 68.6% | growth [16]: 42.1% | growth [17]: 49.7% | growth [18]: 51.4% | growth [19]: 67.6% | growth [20]: 46.7%

CC(C)(C#N)c1cc(F)cc(C(=O)Nc2cc(Nc3ncccc3-c3ncnc4nc[nH]c34)ccc2F)c1
growth [1]: -12.8% (active) | growth [2]: 59.5% | growth [3]: 56.7% | growth [4]: 12.8% | growth [5]: 49% | growth [6]: 38.5% | growth [7]: -4.87% (active) | growth [8]: 38.9% | growth [9]: 29.2% | growth [10]: 35.5% | growth [11]: 23.7% | growth [12]: 41.1% | growth [13]: 37% | growth [14]: 70.3% | growth [15]: 63.7% | growth [16]: 15.4% | growth [17]: 55.2% | growth [18]: 39.9% | growth [19]: 37.1% | growth [20]: 42.8%

CCCn1c2cc(OCc3cn(-c4ccc(Br)cc4)nn3)ccc2c2ccnc(C)c21
growth [1]: 70.6% | growth [2]: 82.7% | growth [3]: 17.5% | growth [4]: 23.4% | growth [5]: 85.9% | growth [6]: 17.4% | growth [7]: 77.8% | growth [8]: 13.1% | growth [9]: 45.6% | growth [10]: -15.2% (active) | growth [11]: 33% | growth [12]: 50.8% | growth [13]: 68.3% | growth [14]: -44% (active) | growth [15]: 85.7% | growth [16]: 49.1% | growth [17]: 60.5% | growth [18]: 66.9% | growth [19]: 63.1% | growth [20]: 66.6%
